What all share (test): DAPPL (digital affinity profiling via proximity ligation, sequencing); 10 mM Tris-HCl pH 7.5, 50 mM NaCl, 1 mM DTT, 4% glycerol, room temperature, 30 min; GST-TFs on glutathione beads, 16-mer random dsDNA library, 0.1% formaldehyde crosslink after washing; high values mean tight binding
Conditions in all cases: protein: recombinant; tags: N-terminal GST; dsDNA, one strand shown

The target in one experiment is T1, FLI1 (Homo sapiens, UniProt Q01543 1-452).
T1 sequence: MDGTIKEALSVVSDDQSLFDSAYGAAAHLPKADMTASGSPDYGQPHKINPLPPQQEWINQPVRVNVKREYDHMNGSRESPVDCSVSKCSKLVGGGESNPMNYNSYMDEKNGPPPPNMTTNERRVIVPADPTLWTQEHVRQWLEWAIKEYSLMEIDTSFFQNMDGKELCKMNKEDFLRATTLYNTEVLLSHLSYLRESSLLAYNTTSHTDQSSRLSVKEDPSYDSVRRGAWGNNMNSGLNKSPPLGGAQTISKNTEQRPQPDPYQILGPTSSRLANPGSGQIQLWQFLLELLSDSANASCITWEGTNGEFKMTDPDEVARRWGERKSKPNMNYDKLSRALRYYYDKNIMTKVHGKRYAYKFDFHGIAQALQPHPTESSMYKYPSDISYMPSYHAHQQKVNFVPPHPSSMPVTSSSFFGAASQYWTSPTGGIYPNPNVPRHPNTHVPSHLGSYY
The gist of the method:
(§1)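 The binding signal reported is, for every hexamer, its read frequency for a factor over its read frequency for the tag-only sample. Reads came from pools of yeast-expressed, GST-fused human transcription factors on glutathione beads, barcoded with DNA and mixed with that sample, which were incubated with 200 nmole of a random double-stranded 16-mer DNA library in Tris/NaCl/DTT/glycerol buffer at room temperature for 30 min. After washing, the pools were crosslinked with 0.1% formaldehyde, proximity-ligated with BsaI/T4 ligase for 1 h at 37 °C, PCR-amplified and sequenced on an Illumina NextSeq500.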

A further experiment has as its target T2, ELK1 (Homo sapiens, UniProt P19419 1-428).
T2 sequence: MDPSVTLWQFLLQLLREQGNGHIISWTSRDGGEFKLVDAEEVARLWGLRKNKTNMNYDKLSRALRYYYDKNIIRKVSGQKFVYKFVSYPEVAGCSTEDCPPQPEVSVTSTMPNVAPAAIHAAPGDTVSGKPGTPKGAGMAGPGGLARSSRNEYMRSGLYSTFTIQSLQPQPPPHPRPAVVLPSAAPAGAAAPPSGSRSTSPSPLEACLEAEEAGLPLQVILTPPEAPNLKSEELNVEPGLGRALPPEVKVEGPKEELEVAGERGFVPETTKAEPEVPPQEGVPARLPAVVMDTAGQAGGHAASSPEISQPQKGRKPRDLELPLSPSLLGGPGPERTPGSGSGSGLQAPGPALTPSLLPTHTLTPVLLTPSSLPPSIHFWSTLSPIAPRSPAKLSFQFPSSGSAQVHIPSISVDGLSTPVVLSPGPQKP
Summed up:
as §1

The next experiment deals with T3, GABPA (Homo sapiens, UniProt Q06546 1-454).
T3 sequence: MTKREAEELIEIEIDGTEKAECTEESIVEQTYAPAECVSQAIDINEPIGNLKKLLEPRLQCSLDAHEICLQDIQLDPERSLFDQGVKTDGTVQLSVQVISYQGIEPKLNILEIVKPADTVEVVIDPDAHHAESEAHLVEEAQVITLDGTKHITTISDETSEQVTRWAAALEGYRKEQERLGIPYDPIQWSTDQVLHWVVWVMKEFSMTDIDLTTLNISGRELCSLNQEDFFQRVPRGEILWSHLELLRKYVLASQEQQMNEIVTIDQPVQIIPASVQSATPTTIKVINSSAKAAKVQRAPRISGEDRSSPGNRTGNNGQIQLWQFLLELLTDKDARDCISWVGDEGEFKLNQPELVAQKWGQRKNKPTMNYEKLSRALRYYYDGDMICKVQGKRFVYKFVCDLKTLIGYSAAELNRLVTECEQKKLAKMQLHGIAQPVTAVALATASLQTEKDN
The gist of the method: as §1

A further experiment deals with T4, ERG (Homo sapiens, UniProt P11308 1-479).
T4 sequence: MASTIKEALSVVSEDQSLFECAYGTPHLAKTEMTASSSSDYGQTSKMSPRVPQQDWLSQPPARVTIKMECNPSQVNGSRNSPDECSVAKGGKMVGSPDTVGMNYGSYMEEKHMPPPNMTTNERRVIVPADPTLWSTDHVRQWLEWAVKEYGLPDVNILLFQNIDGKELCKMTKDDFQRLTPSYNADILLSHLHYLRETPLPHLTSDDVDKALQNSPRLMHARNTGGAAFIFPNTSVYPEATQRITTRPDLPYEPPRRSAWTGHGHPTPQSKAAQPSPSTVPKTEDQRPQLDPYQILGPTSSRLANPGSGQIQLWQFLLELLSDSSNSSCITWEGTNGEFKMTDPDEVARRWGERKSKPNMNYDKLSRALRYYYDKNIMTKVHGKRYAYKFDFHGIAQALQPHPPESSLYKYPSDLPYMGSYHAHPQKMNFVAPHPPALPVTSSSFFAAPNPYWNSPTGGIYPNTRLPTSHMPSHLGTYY
Summed up: as §1

The next experiment has as its target ELF1 (Homo sapiens, UniProt P32519 1-619). The gist of the method:
as §1

For another experiment, the target named is T5, EHF (Homo sapiens, UniProt Q9NZC4 1-300).
T5 sequence: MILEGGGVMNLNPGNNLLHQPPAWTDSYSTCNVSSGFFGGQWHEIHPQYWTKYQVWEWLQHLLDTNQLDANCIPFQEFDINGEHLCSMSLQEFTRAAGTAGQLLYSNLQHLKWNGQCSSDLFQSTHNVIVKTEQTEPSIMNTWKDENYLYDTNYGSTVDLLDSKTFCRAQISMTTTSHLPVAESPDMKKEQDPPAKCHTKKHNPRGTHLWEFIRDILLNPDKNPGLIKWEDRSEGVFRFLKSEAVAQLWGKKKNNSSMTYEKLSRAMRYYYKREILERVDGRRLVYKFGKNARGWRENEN
The gist of the method:
as §1

The next experiment addresses SPI1 (Homo sapiens, UniProt P17947 1-270). The gist of the method: as §1
A further experiment concerns the target SPIB (Homo sapiens, UniProt Q01892 1-262). The gist of the method:
as §1

For another experiment, the target named is T6, ELK3 (Homo sapiens, UniProt P41970 1-407).
T6 sequence: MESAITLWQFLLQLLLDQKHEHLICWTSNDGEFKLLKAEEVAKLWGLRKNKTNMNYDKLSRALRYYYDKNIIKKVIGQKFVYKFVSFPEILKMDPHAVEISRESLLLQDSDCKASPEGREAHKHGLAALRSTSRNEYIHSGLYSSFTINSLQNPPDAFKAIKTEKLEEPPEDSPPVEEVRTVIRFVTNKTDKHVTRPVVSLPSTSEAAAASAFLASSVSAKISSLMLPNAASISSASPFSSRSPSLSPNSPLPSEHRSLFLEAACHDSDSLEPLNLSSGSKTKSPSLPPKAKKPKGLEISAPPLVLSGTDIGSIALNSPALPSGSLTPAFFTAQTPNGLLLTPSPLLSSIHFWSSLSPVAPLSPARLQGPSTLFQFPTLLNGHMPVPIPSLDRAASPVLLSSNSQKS
Summed up: as §1

Another experiment addresses T7, FEV (Homo sapiens, UniProt Q99581 1-238).
T7 sequence: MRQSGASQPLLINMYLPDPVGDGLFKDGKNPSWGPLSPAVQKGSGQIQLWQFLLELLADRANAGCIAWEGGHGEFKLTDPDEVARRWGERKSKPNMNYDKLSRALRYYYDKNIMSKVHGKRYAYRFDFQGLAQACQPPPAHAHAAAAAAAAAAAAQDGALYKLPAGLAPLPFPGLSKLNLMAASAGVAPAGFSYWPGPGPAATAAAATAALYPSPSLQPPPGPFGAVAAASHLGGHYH
Summed up:
as §1

Another experiment has as its target ETV5 (Homo sapiens, UniProt P41161 1-510). The gist of the method:
as §1

Another experiment has as its target T8, SPIC (Homo sapiens, UniProt Q8N5J4 1-248).
T8 sequence: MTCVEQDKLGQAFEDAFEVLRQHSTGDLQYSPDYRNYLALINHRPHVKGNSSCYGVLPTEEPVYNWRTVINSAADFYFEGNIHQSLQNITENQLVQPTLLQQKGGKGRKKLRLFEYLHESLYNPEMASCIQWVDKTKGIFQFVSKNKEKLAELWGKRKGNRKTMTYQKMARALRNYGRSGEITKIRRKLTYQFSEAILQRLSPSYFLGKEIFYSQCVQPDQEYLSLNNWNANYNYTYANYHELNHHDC
Summed up:
as §1

Another experiment deals with ELF4 (Homo sapiens, UniProt Q99607 1-663). Summed up: as §1
Sequence of ELF4 (Q99607 whole entry): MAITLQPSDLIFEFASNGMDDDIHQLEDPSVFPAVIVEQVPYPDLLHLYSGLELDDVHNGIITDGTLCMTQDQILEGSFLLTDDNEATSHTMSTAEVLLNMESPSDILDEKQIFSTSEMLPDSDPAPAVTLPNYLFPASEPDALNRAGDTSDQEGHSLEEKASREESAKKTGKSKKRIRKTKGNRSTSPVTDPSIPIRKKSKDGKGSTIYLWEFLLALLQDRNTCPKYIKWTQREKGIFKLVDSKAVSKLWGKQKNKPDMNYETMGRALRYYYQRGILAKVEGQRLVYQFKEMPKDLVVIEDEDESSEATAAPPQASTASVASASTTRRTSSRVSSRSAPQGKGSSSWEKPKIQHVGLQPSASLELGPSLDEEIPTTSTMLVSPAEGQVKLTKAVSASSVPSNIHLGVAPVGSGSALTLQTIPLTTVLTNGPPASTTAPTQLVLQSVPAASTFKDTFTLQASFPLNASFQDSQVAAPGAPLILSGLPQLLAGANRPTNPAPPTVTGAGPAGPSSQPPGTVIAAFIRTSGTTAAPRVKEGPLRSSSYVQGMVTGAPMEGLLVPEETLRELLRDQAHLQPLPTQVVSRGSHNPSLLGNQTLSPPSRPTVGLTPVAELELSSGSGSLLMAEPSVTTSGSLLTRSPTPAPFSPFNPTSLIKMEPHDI
Another experiment addresses T9, ELK4 (Homo sapiens, UniProt P28324-2 1-405).
T9 sequence: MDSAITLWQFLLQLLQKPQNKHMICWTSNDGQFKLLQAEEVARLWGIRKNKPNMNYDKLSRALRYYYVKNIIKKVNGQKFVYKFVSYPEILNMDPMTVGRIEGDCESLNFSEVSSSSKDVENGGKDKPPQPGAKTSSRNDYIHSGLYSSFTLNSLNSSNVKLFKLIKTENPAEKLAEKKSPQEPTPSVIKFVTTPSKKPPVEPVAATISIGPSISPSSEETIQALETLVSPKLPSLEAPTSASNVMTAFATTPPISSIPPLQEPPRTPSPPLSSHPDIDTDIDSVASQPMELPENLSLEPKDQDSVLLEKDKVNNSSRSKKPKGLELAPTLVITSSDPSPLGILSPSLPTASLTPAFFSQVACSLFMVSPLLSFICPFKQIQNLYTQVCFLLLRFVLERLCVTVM
The gist of the method:
as §1

A further experiment has as its target T10, ETV2 (Homo sapiens, UniProt O00321 1-342).
T10 sequence: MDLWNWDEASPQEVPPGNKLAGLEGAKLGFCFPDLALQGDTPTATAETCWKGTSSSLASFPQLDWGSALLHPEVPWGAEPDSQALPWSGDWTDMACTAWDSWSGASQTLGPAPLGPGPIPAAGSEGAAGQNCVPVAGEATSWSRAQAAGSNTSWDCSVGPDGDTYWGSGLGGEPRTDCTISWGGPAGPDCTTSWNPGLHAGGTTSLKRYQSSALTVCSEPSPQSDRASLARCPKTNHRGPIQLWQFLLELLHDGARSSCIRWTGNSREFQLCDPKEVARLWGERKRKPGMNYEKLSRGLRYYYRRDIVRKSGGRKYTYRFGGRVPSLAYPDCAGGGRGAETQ
The gist of the method:
as §1

A further experiment deals with T11, ELF3 (Homo sapiens, UniProt P78545 1-371).
T11 sequence: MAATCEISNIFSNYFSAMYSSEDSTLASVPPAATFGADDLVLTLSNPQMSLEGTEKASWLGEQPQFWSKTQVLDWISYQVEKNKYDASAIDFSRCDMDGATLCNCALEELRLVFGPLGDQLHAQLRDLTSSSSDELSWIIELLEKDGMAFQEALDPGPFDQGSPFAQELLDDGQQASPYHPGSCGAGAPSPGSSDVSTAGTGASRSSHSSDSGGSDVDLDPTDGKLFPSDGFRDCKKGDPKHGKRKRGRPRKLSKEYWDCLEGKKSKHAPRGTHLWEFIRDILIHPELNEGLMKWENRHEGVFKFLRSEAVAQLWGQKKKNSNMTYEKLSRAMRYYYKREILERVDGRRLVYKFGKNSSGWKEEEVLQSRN
The gist of the method: as §1

A further experiment deals with CRX (Homo sapiens, UniProt O43186 1-299). The gist of the method:
as §1

The next experiment deals with ETV1 (Homo sapiens, UniProt P50549 1-477). The gist of the method:
as §1

Sequence of ETV5 (P41161 whole entry): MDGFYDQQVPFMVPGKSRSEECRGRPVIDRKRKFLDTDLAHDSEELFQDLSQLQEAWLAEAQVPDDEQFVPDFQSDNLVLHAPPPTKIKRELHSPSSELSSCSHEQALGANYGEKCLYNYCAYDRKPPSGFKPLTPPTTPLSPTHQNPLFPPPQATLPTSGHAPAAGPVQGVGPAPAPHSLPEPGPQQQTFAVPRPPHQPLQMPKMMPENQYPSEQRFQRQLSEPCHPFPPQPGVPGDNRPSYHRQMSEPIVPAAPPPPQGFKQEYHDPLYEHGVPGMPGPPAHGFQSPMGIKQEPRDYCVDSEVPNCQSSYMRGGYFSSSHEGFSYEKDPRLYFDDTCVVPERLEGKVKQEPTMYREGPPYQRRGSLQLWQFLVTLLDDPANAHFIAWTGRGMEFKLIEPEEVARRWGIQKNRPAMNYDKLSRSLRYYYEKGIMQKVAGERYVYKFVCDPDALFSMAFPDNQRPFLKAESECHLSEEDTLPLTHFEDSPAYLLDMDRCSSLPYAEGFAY
Sequence of ELF1 (P32519 whole entry): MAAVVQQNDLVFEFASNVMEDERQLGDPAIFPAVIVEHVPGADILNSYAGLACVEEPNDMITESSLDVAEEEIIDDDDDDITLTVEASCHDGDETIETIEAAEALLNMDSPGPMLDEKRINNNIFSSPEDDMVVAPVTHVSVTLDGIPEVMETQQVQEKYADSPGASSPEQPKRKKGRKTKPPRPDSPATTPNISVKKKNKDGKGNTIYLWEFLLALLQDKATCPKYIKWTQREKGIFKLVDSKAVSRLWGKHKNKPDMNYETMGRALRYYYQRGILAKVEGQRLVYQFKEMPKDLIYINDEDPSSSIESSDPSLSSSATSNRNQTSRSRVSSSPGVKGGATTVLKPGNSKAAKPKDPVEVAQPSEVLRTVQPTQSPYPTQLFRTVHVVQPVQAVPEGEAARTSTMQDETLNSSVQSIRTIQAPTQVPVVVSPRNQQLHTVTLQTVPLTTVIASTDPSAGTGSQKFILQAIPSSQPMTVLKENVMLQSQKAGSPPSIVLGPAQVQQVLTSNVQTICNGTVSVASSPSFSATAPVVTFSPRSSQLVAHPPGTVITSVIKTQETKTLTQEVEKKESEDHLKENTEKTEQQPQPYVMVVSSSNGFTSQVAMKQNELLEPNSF
Sequence of SPIB (Q01892 whole entry): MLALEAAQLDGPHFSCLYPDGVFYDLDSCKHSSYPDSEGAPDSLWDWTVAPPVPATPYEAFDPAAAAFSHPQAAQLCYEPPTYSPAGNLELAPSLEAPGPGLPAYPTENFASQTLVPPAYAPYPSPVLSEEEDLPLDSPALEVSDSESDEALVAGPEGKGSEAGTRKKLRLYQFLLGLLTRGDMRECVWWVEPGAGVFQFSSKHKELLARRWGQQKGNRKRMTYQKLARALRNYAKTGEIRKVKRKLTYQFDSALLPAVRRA
Sequence of CRX (O43186 whole entry): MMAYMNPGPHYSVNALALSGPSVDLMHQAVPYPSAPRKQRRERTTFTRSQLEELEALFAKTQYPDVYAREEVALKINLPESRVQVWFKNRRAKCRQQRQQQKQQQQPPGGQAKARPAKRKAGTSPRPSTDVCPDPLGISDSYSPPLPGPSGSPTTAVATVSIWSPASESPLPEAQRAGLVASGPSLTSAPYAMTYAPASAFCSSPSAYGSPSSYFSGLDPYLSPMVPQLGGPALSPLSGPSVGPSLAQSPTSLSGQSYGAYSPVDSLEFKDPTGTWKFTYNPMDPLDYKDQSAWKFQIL
Sequence of ETV1 (P50549 whole entry): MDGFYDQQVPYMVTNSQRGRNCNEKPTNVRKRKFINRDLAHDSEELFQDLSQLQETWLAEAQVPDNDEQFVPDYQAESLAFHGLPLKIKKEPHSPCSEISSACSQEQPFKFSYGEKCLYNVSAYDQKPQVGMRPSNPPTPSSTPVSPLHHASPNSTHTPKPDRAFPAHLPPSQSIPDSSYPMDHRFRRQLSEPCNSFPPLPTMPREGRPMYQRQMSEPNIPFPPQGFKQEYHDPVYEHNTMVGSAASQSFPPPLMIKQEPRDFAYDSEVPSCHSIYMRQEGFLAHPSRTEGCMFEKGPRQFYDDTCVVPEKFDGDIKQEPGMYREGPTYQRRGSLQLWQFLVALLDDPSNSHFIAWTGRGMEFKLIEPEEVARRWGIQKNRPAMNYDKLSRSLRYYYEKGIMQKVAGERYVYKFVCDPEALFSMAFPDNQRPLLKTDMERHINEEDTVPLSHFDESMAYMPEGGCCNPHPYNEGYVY

Take TCATGG: the binding signal is 1.11 fold enrichment (6-mer frequency, TF over GST control) in the experiment with FLI1; 1.05 fold enrichment (6-mer frequency, TF over GST control) in the experiment with ELK1; 1.11 fold enrichment (6-mer frequency, TF over GST control) with GABPA; 1.15 fold enrichment (6-mer frequency, TF over GST control) with ERG; 1.18 fold enrichment (6-mer frequency, TF over GST control) in the experiment with ELF1; 1.12 fold enrichment (6-mer frequency, TF over GST control) in the experiment with EHF. Also, the binding signal in the experiment with SPI1 is 1.08 fold enrichment (6-mer frequency, TF over GST control); with SPIB, 1.11 fold enrichment (6-mer frequency, TF over GST control); with ELK3, 1.16 fold enrichment (6-mer frequency, TF over GST control); with FEV, 1.05 fold enrichment (6-mer frequency, TF over GST control); with ETV5 it was 1.09 fold enrichment (6-mer frequency, TF over GST control); in the experiment with SPIC, 1.16 fold enrichment (6-mer frequency, TF over GST control). In addition, the binding signal was 1.07 fold enrichment (6-mer frequency, TF over GST control) with ELF4; 1.05 fold enrichment (6-mer frequency, TF over GST control) with ELK4; 1.04 fold enrichment (6-mer frequency, TF over GST control) with ETV2; 1.16 fold enrichment (6-mer frequency, TF over GST control) in the experiment with ELF3; 1.07 fold enrichment (6-mer frequency, TF over GST control) in the experiment with CRX.

In the case of GCTACG, the binding signal in the experiment with FLI1 was 1.29 fold enrichment (6-mer frequency, TF over GST control); with ELK1, 1.22 fold enrichment (6-mer frequency, TF over GST control); with GABPA it was 1.11 fold enrichment (6-mer frequency, TF over GST control); with ERG, 1.11 fold enrichment (6-mer frequency, TF over GST control); with ELF1 it was 1.17 fold enrichment (6-mer frequency, TF over GST control); in the experiment with EHF, 1.19 fold enrichment (6-mer frequency, TF over GST control). In addition, the binding signal with SPI1 was 1.04 fold enrichment (6-mer frequency, TF over GST control); with SPIB it was 1.16 fold enrichment (6-mer frequency, TF over GST control); in the experiment with ELK3, 1.26 fold enrichment (6-mer frequency, TF over GST control); in the experiment with FEV it was 1.16 fold enrichment (6-mer frequency, TF over GST control); in the experiment with ETV5, 1.14 fold enrichment (6-mer frequency, TF over GST control); with SPIC, 1.12 fold enrichment (6-mer frequency, TF over GST control). In addition, the binding signal with ELF4 is 1.14 fold enrichment (6-mer frequency, TF over GST control); with ELK4, 1.41 fold enrichment (6-mer frequency, TF over GST control); in the experiment with ETV2, 1.1 fold enrichment (6-mer frequency, TF over GST control); with ELF3 it was 1.19 fold enrichment (6-mer frequency, TF over GST control); in the experiment with ETV1, 1.25 fold enrichment (6-mer frequency, TF over GST control).
